{"source": "PubChem BioAssay AID652054", "about": "(National Center for Advancing Translational Sciences (NCATS), 2013)", "note": "The whole screen tested about 360,000 compounds, of which about 9,100 (2.5%) were called active. Inconclusive results (about 4%) are left out. Many of the other results were omitted from the sample, so actives are more common in it than they were. Values without a mark were called inactive. Rule as the data show it: active = max response below about -50%; inconclusive = no clear call, values can overlap the other calls; inactive = above that. % is scaled to controls: 0 for no effect and ±100 for the full control effect."}
{"molecular_target": "D(3) dopamine receptor (Homo sapiens) (UniProt P35462)", "sequence (P35462 whole entry, looked up)": "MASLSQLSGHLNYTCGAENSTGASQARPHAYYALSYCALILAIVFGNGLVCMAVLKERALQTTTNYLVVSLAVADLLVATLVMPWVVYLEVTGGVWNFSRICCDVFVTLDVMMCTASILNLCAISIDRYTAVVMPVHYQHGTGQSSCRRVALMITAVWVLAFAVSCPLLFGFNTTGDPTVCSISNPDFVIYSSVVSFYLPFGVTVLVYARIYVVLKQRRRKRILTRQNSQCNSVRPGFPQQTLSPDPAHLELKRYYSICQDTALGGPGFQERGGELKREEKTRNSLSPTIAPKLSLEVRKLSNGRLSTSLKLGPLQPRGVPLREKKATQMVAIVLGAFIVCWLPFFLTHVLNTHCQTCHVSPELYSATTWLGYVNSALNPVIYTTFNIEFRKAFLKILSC", "test": "qHTS of D3 Dopamine Receptor Antagonist: qHTS", "settings": "D3R cells, DiscoveRx beta-arrestin luminescence, antagonist mode; hits give low values", "outline": "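Cells expressing the human receptor were seeded at 1500 cells/well, incubated overnight at 37 degrees C in 5% CO2, then exposed to library compounds with dopamine controls for 90 minutes at 37 degrees C before luminescent detection.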"}
{"smiles": "NC(=O)c1ccc(NC(=O)COC(=O)c2ccc([N+](=O)[O-])cc2)cc1", "max response, negative = inhibition": "-15.1%"}
{"smiles": "Cc1cc(C)n(-c2ccc3nncn3n2)n1", "max response, negative = inhibition": "1.57%"}
{"smiles": "CC(C)Oc1ccc(CN2CCC2(C)C(=O)NCc2ccc(C(F)(F)F)cc2)cc1", "note": "(stereo unspecified)", "max response, negative = inhibition": "30.5%"}
{"smiles": "COc1ccc(C(CC(=O)N2CCN(c3ccccc3)CC2)c2c(O)cc(OC)cc2OC)cc1", "note": "(stereo unspecified)", "max response, negative = inhibition": "8.17%"}
{"smiles": "Cc1ccc(C(=O)NCC(=O)NC2CC2)cc1", "max response, negative = inhibition": "-5.92%"}
{"smiles": "Brc1ccc2nc(-c3ccccc3)c(Cc3ccccc3)n2c1", "max response, negative = inhibition": "23.1%"}
{"smiles": "Cc1ccc(NC(=S)N(Cc2ccco2)C(C)c2cccs2)cc1", "note": "(stereo unspecified)", "max response, negative = inhibition": "10.5%"}
{"smiles": "CCOC(=O)C1=CC[C@@H](c2ccncc2)N(S(=O)(=O)c2ccc(C)cc2)C1", "max response, negative = inhibition": "-4.07%"}
{"smiles": "CC(=O)Nc1cccc(-c2cc(NC(C)=O)c3ncc(-c4ccccc4)n3c2)c1", "max response, negative = inhibition": "10.2%"}
{"smiles": "CCC(C(=O)NC(C)(C)C)n1c(-c2ccccc2)nc2ccccc21", "note": "(stereo unspecified)", "max response, negative = inhibition": "0.73%"}
{"smiles": "c1cc(-c2nn[nH]n2)ccc1CN1CCCCC1", "max response, negative = inhibition": "-18.9%"}
{"smiles": "Cc1ccc2nc(-c3ccco3)c(Cc3cccc(Cl)c3)n2c1", "max response, negative = inhibition": "-5.94%"}
{"smiles": "Cc1cc(C)n(-c2ccc(Cl)c(C(=O)O)n2)n1", "max response, negative = inhibition": "-86.2% (active)"}
{"smiles": "COc1ccc(S(=O)(=O)N2CCCCC2)cc1C(=O)NC1CCS(=O)(=O)C1", "note": "(stereo unspecified)", "max response, negative = inhibition": "22%"}
{"smiles": "CNc1cnc(-c2cc(OC)c(OC)c(OC)c2)cn1", "max response, negative = inhibition": "1.16%"}
{"smiles": "COc1ccccc1C(c1nnnn1C(C)(C)C)N1CCN(Cc2ccccc2)CC1", "note": "(stereo unspecified)", "max response, negative = inhibition": "-90.6% (active)"}
{"smiles": "CC1(C(=O)O)CCN1C(=O)/C=C/c1ccccc1", "note": "(stereo unspecified)", "max response, negative = inhibition": "0%"}
{"smiles": "CCCOc1ccc(F)cc1-c1cc(C(=O)Nc2ccc(F)c(Cl)c2)[nH]n1", "max response, negative = inhibition": "-15.7%"}
{"smiles": "O=C(c1ccco1)N1CCN(Cc2cccc(C(F)(F)F)c2)CC1", "max response, negative = inhibition": "19.4%"}
{"smiles": "Nc1ccc2[nH]c(=S)sc2c1", "max response, negative = inhibition": "-18.8%"}
{"smiles": "CC(NS(=O)(=O)c1ccc(Cl)cc1)C(=O)Nc1ccc2c(c1)OCCO2", "note": "(stereo unspecified)", "max response, negative = inhibition": "-3.02%"}
{"smiles": "O=C1c2cccc3cc(Br)cc(c23)C(=O)N1Nc1ccccc1", "max response, negative = inhibition": "-62.9% (active)"}
{"smiles": "CN(C)CCCOc1ccc(-c2ccc3nccn3c2)cn1", "max response, negative = inhibition": "1.66%"}
{"smiles": "CC(C)(COC(=O)Nc1ccccc1)COC(=O)Nc1ccccc1", "max response, negative = inhibition": "-25.8%"}
{"smiles": "CC(C)Nc1nc(N(c2ccccc2)c2ccccc2)nc(-n2ccnc2)n1", "max response, negative = inhibition": "16.7%"}
{"smiles": "COc1ccc(CN2CCN(C(=O)c3cc(C4CC4)nn3-c3ccccc3)CC2)cc1F", "max response, negative = inhibition": "-50% (active)"}
{"smiles": "CCOC(=O)C1CCN(C(=O)Nc2ccc(Cl)cc2)CC1", "max response, negative = inhibition": "0%"}
{"smiles": "O=C(Nc1cccc(Cl)c1)c1cc([N+](=O)[O-])ccc1N1CCN(CCO)CC1", "max response, negative = inhibition": "-13.4%"}
{"smiles": "O=C(NCc1nnc(SCC(=O)N2CCC(Cc3ccccc3)CC2)o1)c1ccco1", "max response, negative = inhibition": "-56.2% (active)"}
{"smiles": "Cc1ccc(C(=O)N/C(=C/c2ccc(-c3cccc([N+](=O)[O-])c3)o2)C(=O)NCCCN(C)C)cc1", "max response, negative = inhibition": "10.3%"}
{"smiles": "CCCNC(=O)C1(C)CCCN(Cc2c(C)nn(-c3ccccc3)c2C)C1", "note": "(stereo unspecified)", "max response, negative = inhibition": "19.2%"}
{"smiles": "COc1cccc(-c2cnc(C(O)c3ccccc3OC)[nH]2)c1", "note": "(stereo unspecified)", "max response, negative = inhibition": "0%"}
{"smiles": "CCCOc1ccc(F)cc1-c1cc(C(=O)Nc2ccc(F)cc2)[nH]n1", "max response, negative = inhibition": "12.6%"}
{"smiles": "COc1ccc(/C(C)=N\\NC(=O)c2ccc(-c3ccccc3)cc2)c(F)c1", "max response, negative = inhibition": "-25.6%"}
{"smiles": "C[C@H](CO)N1C[C@H](C)[C@@H](CN(C)C(=O)c2cnccn2)Oc2ncc(Br)cc2C1=O", "max response, negative = inhibition": "-23.4%"}
{"smiles": "CCN1CCN(c2nc(Nc3cccc(F)c3)nc(N)c2[N+](=O)[O-])CC1", "max response, negative = inhibition": "-76.5% (active)"}
{"smiles": "COc1ccccc1CN1CCCC(N2CCN(c3ccc(F)cc3)CC2)C1", "note": "(stereo unspecified)", "max response, negative = inhibition": "4.28%"}
{"smiles": "OC(c1ccccc1)c1nc(-c2cnc3ccccc3c2)cs1", "note": "(stereo unspecified)", "max response, negative = inhibition": "4.32%"}
{"smiles": "O=C1Nc2ccccc2-n2nnnc2C1N1CCN(c2cccc(C(F)(F)F)n2)CC1", "note": "(stereo unspecified)", "max response, negative = inhibition": "11.4%"}
{"smiles": "CC1=C/C(=N\\OS(=O)(=O)c2ccccc2)C=CC1=O", "max response, negative = inhibition": "-80.7% (active)"}
{"smiles": "CCc1cccc(C)c1NC(=O)COC(=O)CNC(=O)c1cccs1", "max response, negative = inhibition": "5.78%"}
{"smiles": "C=C1C(=O)[C@]23C[C@H]1CCC2[C@@]1(C)C(C[C@@H]3O)[C@](C)(C(=O)O)CC[C@@H]1O", "note": "(stereo partly specified)", "max response, negative = inhibition": "-16.7%"}
{"smiles": "Cc1ccc2[nH]cc(CCNC(=O)C3CCCCC3)c2c1", "max response, negative = inhibition": "11.6%"}
{"smiles": "O=C(CCN1CCc2ccccc2C(O)(c2ccccc2)C1)c1ccc2c(c1)OCCO2", "note": "(stereo unspecified)", "max response, negative = inhibition": "-73.7% (active)"}
{"smiles": "COc1cccc(NC(=O)C2(C)CCN2C(=O)CCC2CCCC2)c1", "note": "(stereo unspecified)", "max response, negative = inhibition": "1.34%"}
{"smiles": "COc1ccc(C(C)(O)c2nc(-c3cc(F)cc(F)c3)cs2)cc1", "note": "(stereo unspecified)", "max response, negative = inhibition": "2.54%"}
{"smiles": "O=C(NCc1cccnc1)c1cc(C2CCCN(C(=O)C3CCCCC3)C2)on1", "note": "(stereo unspecified)", "max response, negative = inhibition": "6.18%"}
{"smiles": "Cc1ccc(-c2nnc(SCC(=O)N/N=C/c3cccs3)n2-c2ccc(C)cc2)cc1", "max response, negative = inhibition": "11.6%"}
{"smiles": "COc1cc2c(cc1O)C(SC)=NC(C)(C)C2", "max response, negative = inhibition": "-89.4% (active)"}
{"smiles": "COc1cc(COCC(O)CN2CCN(Cc3ccc4c(c3)OCO4)CC2)cc(OC)c1OC", "note": "(stereo unspecified)", "max response, negative = inhibition": "-12.9%"}
{"smiles": "Cc1ccc2c(c1)C1CN(C)CCC1N2S(=O)(=O)c1ccc(Oc2ccc([N+](=O)[O-])cc2)cc1", "note": "(stereo unspecified)", "max response, negative = inhibition": "-68.7% (active)"}
{"smiles": "COc1ccc(Br)c(Cn2c(C)c(C(=O)NCc3cccs3)sc2=O)c1", "max response, negative = inhibition": "-59.3% (active)"}
{"smiles": "CC(CNc1ccc([N+](=O)[O-])cc1)NC(=O)c1ccccc1Br", "note": "(stereo unspecified)", "max response, negative = inhibition": "3.2%"}
{"smiles": "O=Cc1cn(CCOc2ccc(F)cc2)c2ccccc12", "max response, negative = inhibition": "25%"}
{"smiles": "CCc1nc(NCCO)c(C#N)c2c1CCCC2", "max response, negative = inhibition": "-13.6%"}
{"smiles": "COc1ccc(C(CNC(=O)c2cccc(S(=O)(=O)Nc3ccc(Br)cc3)c2)N(C)C)cc1", "note": "(stereo unspecified)", "max response, negative = inhibition": "-53.5% (active)"}
